An excerpt weighted towards active compounds, which were near 2.3% of everything screened.
Mcl1 Bid PPI – Mcl-1/Bid binding inhibitors, primary screen, biochemical, TR-FRET, 1536-well; Induced myeloid leukemia cell differentiation protein Mcl-1 (Homo sapiens), Q07820; TR-FRET Mcl-1/Bid-Dy647 peptide binding; inhibition, % at 21.7 µM; actives 0.97% (n = 220,000);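 active means compounds that cut the binding signal by more than half at the single screening dose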;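 further: His-tagged Mcl-1 with europium anti-His antibody binding Bid BH3 peptide; 0% = Mcl-1 plus peptide wells and 100% = peptide-only wells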
Target sequence (Q07820 whole entry, looked up): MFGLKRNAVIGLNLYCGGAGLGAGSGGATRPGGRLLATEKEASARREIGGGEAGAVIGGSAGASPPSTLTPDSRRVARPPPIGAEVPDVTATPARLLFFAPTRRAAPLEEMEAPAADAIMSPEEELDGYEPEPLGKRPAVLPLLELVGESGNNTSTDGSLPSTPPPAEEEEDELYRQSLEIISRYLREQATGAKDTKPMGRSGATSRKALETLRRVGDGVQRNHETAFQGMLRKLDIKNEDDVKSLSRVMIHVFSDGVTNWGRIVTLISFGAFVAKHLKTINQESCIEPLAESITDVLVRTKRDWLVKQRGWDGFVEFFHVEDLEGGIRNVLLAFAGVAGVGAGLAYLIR
BCLXL inh – inhibitors of human Bcl-xL, primary screen, biochemical, fluorescence polarization, HTS; actives 0.7% (n = 320,000); inhibition, % at 10.9 µM; GST-Bcl-xL / FITC-Bim BH3 peptide fluorescence polarization; Bcl-2-like protein 1 (Homo sapiens), Q07817;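 active means inhibition above the mean of all tested compounds plus 3 SD, cutoff set per campaign, cut at about 30% in these data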;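 further: 0% = DMSO wells and 100% = unlabeled Bim-BH3 peptide competitor; inhibitors lower millipolarization by displacing the labeled peptide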
Target sequence (Q07817 whole entry, looked up): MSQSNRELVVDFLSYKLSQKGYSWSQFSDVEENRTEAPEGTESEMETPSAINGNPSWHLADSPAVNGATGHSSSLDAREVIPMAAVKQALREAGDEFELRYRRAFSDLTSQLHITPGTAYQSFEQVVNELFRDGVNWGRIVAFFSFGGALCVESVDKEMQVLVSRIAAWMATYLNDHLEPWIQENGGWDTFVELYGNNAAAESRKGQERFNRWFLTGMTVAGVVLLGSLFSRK
Mcl-1 Bim block – inhibitors of Bim peptide binding to Mcl-1, primary screen, biochemical, bead-based flow cytometry, multiplex | AID 1009, 2008 | Induced myeloid leukemia cell differentiation protein Mcl-1 (Homo sapiens), Q07820 | actives 0.1% (n = 190,000) | inhibition, % at 10 µM | Bim peptide-Mcl-1 binding; in the data active means inhibition above about 40%;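 further: 0% = no compound tracer wells and 100% = peptide blocker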
MCL1 BIM primary – inhibitors of MCL1 binding to BIM-BH3, primary screen, biochemical, fluorescence polarization; Induced myeloid leukemia cell differentiation protein Mcl-1 (Homo sapiens), Q07820; GST-MCL1 / FITC-Bim-BH3 fluorescence polarization; inhibition, % at 10.9 µM; actives 0.68% (n = 320,000); AID 2057, 2009;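 active means inhibition above the mean inhibition of all tested compounds plus 3 SD, set per campaign, cut at about 40% in these data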;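 further: 0% = DMSO wells and 100% = unlabeled Bim-BH3 peptide control; higher means more loss of mP so more displacement of Bim peptide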
GLD-1 RNA inh – GLD-1/TGE RNA complex disruptors, primary screen, biochemical, fluorescence polarization | Female germline-specific tumor suppressor gld-1 (Caenorhabditis elegans), Q17339 | purified GLD-1 + fluorescein TGE RNA | inhibition, % at 5.96 µM | actives 0.44% (n = 320,000) | AID 2280, 2010;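 active means percent inhibition above a per-plate cutoff, the plate mean of test compounds plus 3 SD, cut at about 30% in these data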;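 further: 0% = DMSO wells with GLD-1 and probe and 100% = wells lacking GLD-1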
Mcl1 Noxa PPI – Mcl-1/Noxa binding inhibitors, primary screen, biochemical, TR-FRET, 1536-well. TR-FRET Mcl-1/Noxa peptide binding, 2 h. inhibition, % at 21.7 µM. actives 1.5% (n = 220,000);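 active means compounds that cut the protein-peptide binding signal by more than 50% relative to plate controls in a single-dose test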;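 further: His-tagged Mcl-1 with rhodamine Noxa BH3 peptide and terbium anti-His antibody; 0% = Mcl-1 plus Noxa peptide wells and 100% = peptide-only wells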
* hit, by the source's call; . = no result given.

SMILES	Mcl1 Bid PPI	BCLXL inh	Mcl-1 Bim block	MCL1 BIM primary	GLD-1 RNA inh	Mcl1 Noxa PPI
CN(C)c1ccc(NS(=O)(=O)c2cccc(Cl)c2)cc1	-21	15	0	18	6	84*
Cc1c(Cl)cnc(NC(=O)COC(=O)c2ccncc2)c1Cl	.	34*	.	37	18	.
CC(=O)NCCc1ccc(C(=O)COC(=O)C2CCCCC2)cc1	.	.	.	.	4	.
Cc1cc(C)nc(NS(=O)(=O)c2ccc(NC(=O)c3cc4c(=O)n5cccc(C)c5nc4n3C)cc2)n1	.	30*	.	31	5	.
Cc1cccc(OCC(=O)OCC(=O)Nc2sccc2C(N)=O)c1	.	.	.	.	2	.
CC(OC(=O)c1ccc2c(c1)C(=O)N(Cc1ccncc1)C2=O)C(=O)Nc1cccc(Cl)c1Cl (centres undefined)	64*	2	-6	-15	-10	1
CCN(CC)Cc1c(O)ccc2cc(-c3nc4ccccc4n3C)c(=O)oc12	.	36*	.	30	-7	.
O=C(Nc1nc(-c2cccc3ccccc23)cs1)c1ccc2c(c1)S(=O)(=O)c1ccccc1C2=O	28	3	0	3	4	62*
CCOC(=O)c1ccc(NC(=O)Oc2ccccc2)cc1	100*	7	2	2	2	15
CC1(OC(=O)C2CCCC2)C(=O)C=C2C=C(c3ccsc3)OC=C2C1=O (centres undefined)	-17	15	.	24	14	51*
COc1cccc(CN2CCNC(=O)C2CC(=O)NCCN2CCCCC2=O)c1 (centres undefined)	.	13	.	15	14	.
Cc1ccc2nc(-c3ccccn3)cc(C(=O)NCCc3ccc(F)cc3)c2c1	.	4	.	5	-2	.
CCC1Cc2c(nc(N)c3c(N)nc(N4CCCCC4)c(C#N)c23)O1 (centres undefined)	-53	13	-3	9	4	11
Cc1cc2nc(CO)[nH]c2cc1C	-28	-1	.	4	0	-1
COc1ccc(C(CC(=O)N2CCCCC2)c2c(OC)cc(OC)c3c(-c4ccccc4)cc(=O)oc23)cc1 (centres undefined)	-102	11	.	32	5	63*
C/C(CC(=O)Nc1ccccn1)=N\NC(=O)c1ccc([N+](=O)[O-])cc1Cl	.	3	.	7	0	.
Cc1ccccc1OCCC(=O)OCC(=O)NC1CCS(=O)(=O)C1 (centres undefined)	.	-1	.	-7	8	.
CC(=O)NC(Cc1c[nH]c2ccccc12)C(=O)N1CCN(S(=O)(=O)c2ccccc2)CC1 (centres undefined)	.	-1	.	0	-1	.
BrC(=C\c1ccccc1)/C=N/N1CCN(c2ccccc2)CC1	-43	6	43*	-1	-2	24
COC(=O)c1cc(S(=O)(=O)N2CCN(C(=O)c3ccco3)CC2)cn1C	.	0	.	4	3	.
Clc1ccc(Cl)c(OCCCCNCc2ccccc2)c1	35	4	-2	7	5	28
CS(=O)(=O)Nc1cccc(C2=NN(C(=O)c3cccc([N+](=O)[O-])c3)C(c3cccs3)C2)c1 (centres undefined)	.	-16	.	-23	-27	.
CC1(C)CC(=O)C=C(NNC(=O)c2cccnc2)C1	-36	19	.	17	81*	-13
CC(C)C(NC(=O)c1c(F)cccc1F)C(=O)N1CCN(S(=O)(=O)/C=C/c2ccccc2)CC1 (centres undefined)	.	-6	.	-2	0	.
COC(=O)c1ccc(COc2ccc(/C=N/Nc3nc(C)cc(=O)[nH]3)cc2)cc1	15	-1	.	0	9	55*
SMILES	Mcl1 Bid PPI	BCLXL inh	Mcl-1 Bim block	MCL1 BIM primary	GLD-1 RNA inh	Mcl1 Noxa PPI
CC1(C(=O)N(CC(=O)NC2CCCC2)Cc2ccco2)CC(=O)N=C2C=CC=CN21 (centres undefined)	-22	5	41*	16	5	-6
O=C(Nc1ccc(N2CCOCC2)cc1)Nc1ccc2nc(-c3ccco3)c(-c3ccco3)nc2c1	42	20	7	12	15	102*
CC1CC(C)CN(S(=O)(=O)c2cccc3cccnc23)C1 (centres undefined)	-23	2	0	4	-5	5
COc1ccc(C2(C(=O)Nc3ccc(C(=O)O)cc3)CCOCC2)cc1	59*	6	0	-2	4	-5
COc1cccc(NC(=O)CN(C)C(=O)c2cc(-c3ccccc3)nn2-c2ccccc2)c1	.	.	.	.	5	.
Cc1cc(S(=O)(=O)Nc2nc(CN3CCOCC3)nc3sc4c(c23)CCC4)ccc1F	.	.	.	.	-4	.
CN1CCN(C(=O)c2cnn3c(C(F)(F)F)cc(-c4cccs4)nc23)CC1	0	-3	-4	3	2	-9
Nc1c(N)c2ccccc2oc1=O	-75	8	0	8	5	-4
N#Cc1ccc(OS(=O)(=O)c2ccc(-c3ccon3)s2)cc1	.	4	.	10	1	.
Oc1[nH]c(=S)sc1C=C1N=c2ccccc2=N1	-45	3	.	4	3	17
CC1CN(C2CCN(C(=O)COc3ccc(Cl)cc3)CC2)CC(C)O1 (centres undefined)	57*	2	-1	-5	2	35
Cc1[nH]n(C(N)=S)c(=O)c1C(c1ccccc1)C(C#N)C#N (centres undefined)	-53	7	-1	13	1	-21
CCOC(=O)c1c(C)[nH]c(C)c1S(=O)(=O)N(C)CC(=O)Nc1cccc(C)n1	.	7	.	-2	-3	.
CCOc1ccc(C(C)=O)cc1N1C(=O)C2C3C=CC(O3)C2C1=O (centres undefined)	8	9	0	-3	2	63*
CC(=O)N1CCN(c2ccc(N)cc2)CC1	.	4	.	-1	2	.
CSCC[C@H](NC(=O)Cc1c(C)c2cc3c4c(oc3cc2oc1=O)CCCC4)C(=O)O	.	4	.	1	-4	.
Cc1ccc(C(=O)N2CCCCC2)cc1NC1=C(Cl)C(=O)N(Cc2ccccc2)C1=O	.	4	.	7	2	.
Nc1nonc1-c1nc2ccccc2n1CC(=O)N/N=C/c1ccc(-c2ccccc2C(=O)O)o1	-15	17	3	16	0	27
CCCCN(CC)CCNC(=O)c1cc2c(C)nc3ccccc3c2o1	-11	6	0	9	-6	71*
CCOC(=O)c1cc(-c2ccccc2)n(CC(=O)N2CCCC2)c1C	94*	4	-1	2	4	7

Source: PubChem BioAssay
